Each structure is given as a SMILES string. Screen size: about 39,000 compounds; about 3,300 (8.5%) were called active. Shown is part of a subset that was picked to be rich in actives.

For the experiment, the system named is HepG2. Nature of the experiment: cytotoxicity call (relative viability < 0.9). As to conditions: 10 µM.
As to `COc1ccc(S(=O)(=O)N(C)C[C@@H]2Oc3c(NS(=O)(=O)c4ccccc4)cccc3C(=O)N([C@H](C)CO)C[C@@H]2C)cc1`, the cytotoxicity call is “inactive”.
For `C[C@H](CO)N1C[C@H](C)[C@@H](CN(C)C(=O)Nc2cccc3ccccc23)OCCCC[C@H](C)Oc2ccc(NS(=O)(=O)c3ccccc3)cc2C1=O` the value was “inactive”.
For `COCCNC(=O)C[C@H]1CC[C@H]2[C@@H](COC[C@H](O)CN2C(=O)Nc2ccc3c(c2)OCO3)O1` the value was “inactive”; for `C[C@H]1CN([C@@H](C)CO)C(=O)Cc2cc(NC(=O)CCN3CCOCC3)ccc2O[C@H]1CN(C)S(=O)(=O)c1cn(C)cn1`, “inactive”.
Next, `CCS(=O)(=O)NCC[C@H]1CC[C@H](NC(=O)Cc2ccccn2)[C@@H](CO)O1`: “inactive”.
For `C[C@@H]1CN([C@@H](C)CO)C(=O)c2cccc(NS(=O)(=O)c3ccc(F)cc3)c2O[C@@H]1CN(C)CC1CC1`, the cytotoxicity call was “inactive”.
Next, `C[C@@H]1CN([C@@H](C)CO)S(=O)(=O)c2ccc(/C=C/c3ccccc3)cc2O[C@H]1CN(C)C(=O)Nc1cc(F)ccc1F`: “inactive”.
Next, `C[C@H](CO)N1C[C@H](C)[C@H](CN(C)Cc2ccc(C(=O)Nc3ccccc3N)cc2)Oc2c(NC(=O)c3ccc(-c4nccs4)cc3)cccc2C1=O`: “inactive”; `C[C@@H]1CN([C@@H](C)CO)C(=O)CCCn2nncc2CO[C@H]1CN(C)C(=O)Nc1ccccc1C(F)(F)F`: “inactive”; `C[C@@H]1CN([C@H](C)CO)C(=O)c2cc(-c3cccc(C(=O)N(C)C)c3)cnc2O[C@H]1CN(C)S(=O)(=O)c1ccc(F)cc1`: “inactive”.
For `C[C@@H]1CCCCO[C@H](CN(C)C(=O)C2CCCCC2)[C@H](C)CN([C@H](C)CO)C(=O)c2cc(NC(=O)c3ccccc3)ccc2O1` the value was “inactive”.
As to `COc1ccccc1C(=O)Nc1ccc2c(c1)C(=O)N(C)[C@H]1CC[C@@H](CC(=O)NCCc3ccncc3)O[C@@H]1CO2`, the cytotoxicity call was “inactive”.
For the compound `COC(=O)[C@@H](NC(=O)Cn1cc(CCC(=O)NO)nn1)c1ccccc1`, the cytotoxicity call was “inactive”.
In the case of `C[C@H]1CN([C@@H](C)CO)C(=O)c2cc(NC(=O)Nc3ccc(C(F)(F)F)cc3)ccc2O[C@H]1CN(C)C(=O)NC1CCCCC1`, the cytotoxicity call is “inactive”.
On to `C[C@@H]1CCCCO[C@@H](CN(C)CC2CCCCC2)[C@@H](C)CN([C@H](C)CO)C(=O)c2cc(NC(=O)C3CCCCC3)ccc2O1`, for which the cytotoxicity call is “inactive”.
In the case of `COCC(=O)N(C)C[C@H]1Oc2cc(C#CC(C)(C)O)ccc2S(=O)(=O)N([C@H](C)CO)C[C@@H]1C`, the cytotoxicity call was “inactive”.
In the case of `C[C@H]1CN([C@@H](C)CO)C(=O)c2cccc(NC(=O)Nc3ccc(C(F)(F)F)cc3)c2O[C@@H]1CN(C)C(=O)NC1CCCCC1`, the cytotoxicity call was “active”.
With `COc1ccc(cc1)CN1C[C@]2(CCN(CC2)Cc2ccccc2OC)c2c([nH]c3cc(ccc23)OC)[C@@H]1CO`, the cytotoxicity call was “inactive”.
As for `C[C@@H]1CN([C@@H](C)CO)C(=O)c2cc(NC(=O)CCCN(C)C)ccc2O[C@H]1CN(C)C(=O)Nc1ccc2c(c1)OCO2`, the cytotoxicity call is “inactive”.
For `CN(C)C(=O)C[C@@H]1CC[C@@H]2[C@H](COC[C@@H](O)CN2S(=O)(=O)c2ccccc2)O1` the value was “inactive”; for `O=C(C[C@H]1C[C@H]2c3cc(NC(=O)Cc4ccncc4)ccc3O[C@H]2[C@@H](CO)O1)NCc1cc(F)ccc1F`, “inactive”; for `C[C@H]1CN([C@@H](C)CO)S(=O)(=O)c2ccc(C#Cc3ccc(F)cc3)cc2O[C@H]1CN(C)S(=O)(=O)c1ccc(F)cc1`, “inactive”.
For `C=CCOC[C@H]1NCCc2c1nnn2CC`, the cytotoxicity call was “inactive”.
For `C[C@H]1CN([C@@H](C)CO)C(=O)Cc2cc(NC(=O)Cn3cnnn3)ccc2O[C@@H]1CN(C)Cc1ccccc1` the value was “inactive”.
Next, `C[C@H](CO)N1C[C@H](C)[C@@H](CN(C)C(=O)Nc2ccc(F)cc2)Oc2ccc(NS(C)(=O)=O)cc2CC1=O`: “inactive”.
Next, `Cc1noc(C)c1S(=O)(=O)Nc1ccc2c(c1)CC(=O)N([C@H](C)CO)C[C@H](C)[C@H](CN(C)S(=O)(=O)c1ccc(Cl)cc1)O2`: “inactive”; `C[C@@H]1CN([C@H](C)CO)C(=O)CCCn2nncc2CO[C@H]1CN(C)C(=O)Nc1ccccc1C(F)(F)F`: “active”; `C[C@@H]1CN([C@@H](C)CO)C(=O)c2cc(NS(=O)(=O)c3ccc(F)cc3)ccc2O[C@@H](C)CCCCO[C@@H]1CN(C)C(=O)Nc1ccc(C(F)(F)F)cc1`: “active”.
For the compound `O=C(C[C@@H]1CC[C@H]2[C@@H](COC[C@@H](O)CN2Cc2ccccc2F)O1)N[C@H]1CCN(Cc2ccccc2)C1`, the cytotoxicity call was “inactive”.
For `C[C@H]1CN([C@@H](C)CO)C(=O)c2cc(NC(=O)c3ccncc3)ccc2O[C@H]1CN(C)Cc1ccc(-c2ccccc2)cc1` the value was “inactive”; for `C[C@H](CO)N1C[C@H](C)[C@H](CN(C)Cc2ccc(C(F)(F)F)cc2)OCCCC[C@H](C)Oc2ccc(NC(=O)Cc3ccccc3)cc2C1=O`, “inactive”; for `COc1ccc(S(=O)(=O)N(C)C[C@@H]2OCCCC[C@@H](C)Oc3ccc(NS(=O)(=O)c4cn(C)cn4)cc3C(=O)N([C@@H](C)CO)C[C@H]2C)cc1`, “inactive”.
Next, `COc1cccc(NC(=O)N(C)C[C@H]2Oc3cc(C#CC4(O)CCCC4)ccc3S(=O)(=O)N([C@H](C)CO)C[C@H]2C)c1`: “active”; `C[C@@H]1CCCCO[C@H](CN(C)C(=O)Cc2ccccc2)[C@H](C)CN([C@@H](C)CO)C(=O)c2cc(NC(=O)NC3CCCCC3)ccc2O1`: “inactive”; `C[C@@H]1CCCCO[C@@H](CN(C)S(=O)(=O)c2ccc(Cl)cc2)[C@H](C)CN([C@H](C)CO)C(=O)c2cc(NS(=O)(=O)c3ccc(Cl)cc3)ccc2O1`: “active”.
Next, `C[C@@H]1CCCCO[C@@H](CN(C)C(=O)Nc2ccc(F)cc2)[C@H](C)CN([C@H](C)CO)C(=O)c2cc(NS(=O)(=O)c3ccc(Cl)cc3)ccc2O1`: “active”; `O=C(C[C@@H]1C[C@H]2c3cc(NC(=O)NC4CCCC4)ccc3O[C@H]2[C@@H](CO)O1)NCc1ccc(Oc2ccccc2)cc1`: “inactive”; `CC(C)c1ccccc1Cc1cc(C(=O)Nc2ccc(S(=O)(=O)c3ccccc3C(C)(C)C)cc2)c(O)c(O)c1O`: “active”.
On to `C[C@H]1CN([C@@H](C)CO)S(=O)(=O)c2ccc(C#CC(C)(C)O)cc2O[C@H]1CN(C)Cc1ccccc1`, for which the cytotoxicity call is “inactive”.
Consider `COc1ccc(NC(=O)Nc2cccc3c2O[C@@H](CN(C)Cc2ccc(Cl)c(Cl)c2)[C@H](C)CN([C@@H](C)CO)C3=O)cc1`, for which the cytotoxicity call was “inactive”.
For `C[C@@H]1CCCCO[C@H](CN(C)C(=O)Nc2ccc(C(F)(F)F)cc2)[C@H](C)CN([C@@H](C)CO)C(=O)c2cc(NC(=O)Nc3ccccc3)ccc2O1` the value was “inactive”.
Consider `CCCc1ncc(C[n+]2ccccc2C)c(N)n1.[Cl-]`, for which the cytotoxicity call was “inactive”.
Next, `CN1[C@@H]2Cn3c(ccc(-c4ccccc4)c3=O)[C@H]1[C@@H](C(=O)NCCCN1CCOCC1)[C@@H]2CO`: “inactive”.
For `C[C@@H]1CCCCO[C@@H](CN(C)C(=O)Nc2ccc3c(c2)OCO3)[C@H](C)CN([C@H](C)CO)C(=O)c2cc(NS(=O)(=O)c3ccc(Cl)cc3)ccc2O1` the value was “inactive”; for `C[C@@H]1CN([C@@H](C)CO)C(=O)c2cc(NS(=O)(=O)c3cccs3)ccc2O[C@@H](C)CCCCO[C@@H]1CN(C)CC1CCCCC1`, “inactive”.
Next, `NCc1nnc2n1CCCCC2`: “inactive”; `C[C@@H]1CCCCO[C@@H](CN(C)C(=O)Nc2ccc(C(F)(F)F)cc2)[C@@H](C)CN([C@H](C)CO)C(=O)c2cc(N(C)C)ccc2O1`: “inactive”.
In the case of `OCc1cncnc1`, the cytotoxicity call was “inactive”.
As to `N[C@@H](Cc1ccc(F)cc1)C(=O)O`, the cytotoxicity call is “inactive”.
Turning to `C[C@@H]1CN([C@@H](C)CO)C(=O)c2cccc(NC(=O)c3ccncc3)c2O[C@@H]1CN(C)Cc1ccncc1`, the cytotoxicity call was “inactive”.
For `COc1ccc2c3c([nH]c2c1)[C@H](CO)N(C[C@]13CCN(CC1)CC1CCCCC1)C(=O)Nc1c(noc1C)C` the value was “inactive”; for `C[C@@H]1CCCCO[C@@H](CN(C)Cc2ccc(C(F)(F)F)cc2)[C@H](C)CN([C@@H](C)CO)C(=O)c2cc(NC(=O)NC3CCCCC3)ccc2O1`, “active”; for `C[C@H]1CCCCO[C@H](CN(C)S(=O)(=O)c2ccc(Cl)cc2)[C@@H](C)CN([C@@H](C)CO)C(=O)c2cc(NC(=O)Nc3cccc4ccccc34)ccc2O1`, “inactive”.
Turning to `C[C@@H]1CN([C@H](C)CO)C(=O)c2cccc(NC(=O)c3cnccn3)c2O[C@@H]1CN(C)Cc1ccccc1`, the cytotoxicity call was “inactive”.
For `C[C@H](CO)N1C[C@H](C)[C@H](CN(C)Cc2ccc(Oc3ccccc3)cc2)Oc2ccc(NC(=O)NC3CCCCC3)cc2CC1=O` the value was “inactive”; for `C[C@@H]1CN([C@@H](C)CO)C(=O)c2cccc(NC(=O)Nc3ccc(F)cc3)c2O[C@@H]1CN(C)Cc1ccc(-c2ccccc2)cc1`, “active”.

These data come from the antibiotic and cytotoxicity screens of Wong et al. (2023).
